Measured values reported in PubChem BioAssay.
“And” between values parts separate entries of the source, which are not always exact repeats. Equal entries are not always repeated. More than one record can exist for a structure, and the calls need not agree. The source made the active and inactive calls.

experiment: PSAC antagonists in infected red cells, primary screen, cell-based, P. falciparum Indochina, OD700, 1 h (AID 1154); settings: P. falciparum Indochina infected RBC osmotic lysis, higher = more signal, called active from +8 up or from −8 down

SMILES	z-score
CC(CO)N1C(=O)[C@@H]2C3C(=O)OCCC=C[C@H]3OC23C=CCN(c2ccc(Cl)cc2)C(=O)[C@@H]13 (some centres undefined)	0.725 (inactive) and 3.92 (inactive)
CCOC(=O)NN=C1C[C@@H](O)[C@@H](O)[C@@H]2[C@@H]3C(=O)N(Cc4ccc5c(c4)OCO5)C(=O)[C@@H]3CC[C@@H]12	6.5 (inactive)
C=CCN(C(=O)C(c1cccs1)N(C(=O)/C=C\C(=O)O)c1ccc(CCO)cc1)C(C)(C)C (centres undefined)	-0.274 (inactive) and -0.322 (inactive)
C=CCN(C(=O)C(c1cccs1)N(C(=O)/C=C\C(=O)O)c1c(Cl)cccc1CO)C(C)(C)C (centres undefined)	0.294 (inactive) and 0.153 (inactive)
C=CCN(CCCCC)C(=O)C1N(c2c(Cl)cccc2CO)C(=O)C2C(C(=O)O)C3C=CC21O3 (centres undefined)	1.02 (inactive) and 0.766 (inactive)
C=CCN(CCCC)C(=O)C(c1cccs1)N(CCOCCO)C(=O)/C=C\C(=O)O (centres undefined)	-0.0592 (inactive) and -0.28 (inactive)
CCCCCN1CC=CC23O[C@@H]4C=CCCOC(=O)C4[C@H]2C(=O)N(C(C)CO)[C@@H]3C1=O (some centres undefined)	2.38 (inactive) and 0.551 (inactive)
COC(=O)[C@H](C)NC(=O)CCC1CC(OC(=O)NCCc2ccc(F)cc2)CC2(CCCC(COC(=O)NCCCN3CCCC3=O)O2)O1 (some centres undefined)	-0.798 (inactive)
COC(=O)C1=C(C)N(Cc2ccccc2)C2=C(C(C)=O)C[C@@](O)(C(=O)OC)C(=O)N2[C@@H]1c1ccccc1	0.0793 (inactive) and -0.0501 (inactive)
C=CCN(CCCCC)C(=O)C(c1cccs1)N(C(=O)/C=C\C(=O)O)c1c(Cl)cccc1CO (centres undefined)	-0.501 (inactive) and 0.334 (inactive)
CC(C)CON=C1C[C@@H](O)[C@@H](O)[C@@H]2[C@@H]3C(=O)N(c4cccc(Oc5ccccc5)c4)C(=O)[C@@H]3CC[C@H]12	-0.436 (inactive)
C=CCN(C(=O)C(c1cccs1)N(C(=O)/C=C\C(=O)O)C(C)(C)CO)c1ccc(OC)cc1 (centres undefined)	0.292 (inactive) and 3.92 (inactive)
CCCNC(=O)OC[C@H]1O[C@H](CCON=C(C)CCN2CCc3nc(-c4ccccc4)c(-c4ccccc4)cc3C2)C=C[C@@H]1Oc1ccc(OC)cc1	1.77 (inactive)
C=CC[C@@H](O)c1ccc(O)c(F)c1	0.92 (inactive) and -0.126 (inactive)
C=CCN(Cc1ccccc1)C(=O)C(c1cccs1)N(C(=O)/C=C\C(=O)O)c1c(Cl)cccc1CO (centres undefined)	-0.152 (inactive) and -0.0214 (inactive)
CC(C)[Si]1(C(C)C)OCc2cc(CCCc3cc4c(c(CCc5ccccc5)n3)[Si](C(C)C)(C(C)C)OC4)nc(CCc3ccccc3)c21	1.1 (inactive) and 0.221 (inactive)
COC(=O)[C@@]1(Cc2ccc(F)cc2)[C@H]2c3cc(C(=O)N4CCCC4)n(Cc4c(CO)[nH]cc(C)c4=O)c3C[C@H]2CN1C(=O)c1ccccc1	1.02 (inactive) and 1.15 (inactive)
C=CCN(C(=O)C1N(c2ccc(CCO)cc2)C(=O)C2C(C(=O)O)C3C=CC21O3)c1ccc(OC)cc1 (centres undefined)	2.34 (inactive) and 0.289 (inactive)
C=CCN(C(=O)C1N(CCOCCO)C(=O)C2C(C(=O)O)C3C=CC21O3)C(C)(C)C (centres undefined)	0.901 (inactive) and -0.5 (inactive)
CCOC(=O)c1ccc(NC(=O)O[C@H]2[C@H](OC(=O)Nc3ccccc3)[C@H](OC(=O)Nc3ccccc3)[C@@H](OC)O[C@@H]2CO)cc1	14.6 (active) and 24.1 (active)

SMILES	z-score
CC(C)=NOCc1ccc(-c2cn([C@@H]3COC[C@H]3O)nn2)cc1	11.2 (active)
C[C@@H]1CC[C@H]2C(=O)O[C@H](CN=[N+]=[N-])CN2[C@H]1c1ccc(Br)cc1	-0.1 (inactive) and 2.08 (inactive)
C=CCN1C(=O)[C@]2(O[C@H](CCn3cc(CCO)nn3)[C@@H]([Si](C)(C)c3ccc(OC)cc3)[C@@H]2C)c2cc(N3C(=O)c4cccc5cccc3c45)ccc21	24.1 (active)
CC(CO)N1C(=O)[C@@H]2C3C(=O)OCCC=C[C@H]3OC23C=CCN(Cc2ccccc2)C(=O)[C@@H]13 (some centres undefined)	3.31 (inactive) and 0.464 (inactive)
C=CCN(C(=O)C1N(c2c(Cl)cccc2CO)C(=O)C2C(C(=O)O)C3C=CC21O3)C(C)(C)C (centres undefined)	1.77 (inactive) and -0.973 (inactive)
O=C1C[C@]2(c3ccc([N+](=O)[O-])cc3)C(=O)N(Cc3ccccc3)c3cc(CO)ccc3[C@H]2N1C1CCCCC1	0.164 (inactive) and 11.5 (active)
C[C@@H](ON=C1[C@H]2CCn3c(=O)n(-c4ccccc4)c(=O)n3[C@H]2[C@H](O)[C@@H]2O[C@H]12)c1cn([C@H](CO)Cc2ccccc2)nn1	0.508 (inactive)
C=CCN(CCCC)C(=O)C1N(C(C)(C)CO)C(=O)C2C(C(=O)O)C3C=CC21O3 (centres undefined)	0.109 (inactive) and 0.0708 (inactive)
COC(=O)[C@@]1(Cc2ccccc2)[C@H]2c3cc(C(=O)N(C)C)n(C[C@H](O)CO)c3C[C@H]2CN1C(=O)c1ccccc1	0.67 (inactive) and 0.448 (inactive)
C[C@@H]1CN2[C@@H](CC[C@@H](C)[C@@H]2c2ccc(Br)cc2)C(=O)O1	0.169 (inactive) and -0.313 (inactive)
COC(=O)C1=C(C)N(Cc2ccccc2)[C@]23O[C@](C(=O)OC)(C(=O)N2[C@@H]1c1ccccc1)[C@@H](C(=O)OC)[C@H]3C(=O)OC	0.295 (inactive) and 0.114 (inactive)
C=CCN(Cc1ccccc1)C(=O)C1N(c2ccc(CCO)cc2)C(=O)C2C(C(=O)O)C3C=CC21O3 (centres undefined)	1.25 (inactive) and 1.16 (inactive)
CCOC(=O)C[C@H]1[C@H](OC(=O)c2ccccc2-c2ccccc2)[C@@H](NC(=O)Cc2ccc(OC)cc2)c2cc(OCCCO)ccc2N1C(=O)c1ccc2ccccc2n1	3.8 (inactive) and 1.18 (inactive)
CC(C)CCN1CCc2nc(-c3ccccc3)c3c(c2C1)CO[C@@H](C)C3	0.253 (inactive)
CCOC(=O)[C@@H]1CC=C2CC1C(=O)N1CCC[C@@H]1[C@H]2O[Si](C)(C)C(C)(C)C (some centres undefined)	-0.0845 (inactive) and 0.699 (inactive)
COC(=O)[C@@]1(Cc2ccc(OC)cc2)[C@H]2c3cc(C(=O)N(C)C)n(Cc4ccc(O)c(OC)c4)c3C[C@H]2CN1C(=O)c1ccccc1	7.35 (inactive) and 6.71 (inactive)
CO[C@H]1COC(=O)CC=C[C@H](C)[C@H](OC)COC(=O)[C@@H](C)COC(=O)CC=C[C@@H]1C	-0.267 (inactive) and 0.565 (inactive)
CCOC(=O)C[C@H]1[C@H](OC(=O)c2ccccc2-c2ccccc2)[C@@H](NC(=O)c2ccccc2)c2cc(OCCCO)ccc2N1C(=O)c1ccc2ccccc2n1	5.24 (inactive) and 2.8 (inactive)
C=CCN(CCCC)C(=O)C1N(c2c(Cl)cccc2CO)C(=O)C2C(C(=O)O)C3C=CC21O3 (centres undefined)	1.2 (inactive) and 1.94 (inactive)
